Most compounds without a hit are left out; they make up all but 4.7% or so of the library.
HSF1 inhib: HSF1 inhibition; 300,000 tested, 0.77% active; AID 2098; activity change, negative = inhibition, % at 7.5 µM (by protocol); NIH3T3-HGL HSE-luciferase, MG132-induced, luminescence 8 h; active compounds read low;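 active = more than half of replicate wells show activity change below -50%, luminescence cut by over half; inconclusive = some wells, but at most half, below -50%; inactive = no replicate well below -50%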;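 note: luciferase reports HSF-1 transcriptional activity via heat shock element; 0% = median of DMSO wells and -100% = zero luminescence signal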
LMP1 NFkB inh: Epstein-Barr LMP1 NF-kappaB reporter inhibition; inhibition, % at 12.5 µM; LMP1-induced NF-kappaB luciferase reporter cells, luminescence; AID 504558; 350,000 tested, 0.69% active; in the data active = inhibition above about 41%; inconclusive = no clear call, values can overlap the other calls;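 note: 0% = neutral control wells and 100% = reference inhibitor control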
HSP90 inh: HSP90 refolding inhibition in rabbit reticulocyte lysate; luciferase refolding luminescence, 3 h; inhibition, % at 5.6 µM; 290,000 tested, 0.91% active;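 active = inhibition above the screen-wide mean plus 3 SD, computed separately per campaign, cut at about 16% in these data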;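 note: 0% = DMSO wells and 100% = 60 µM geldanamycin wells; inhibitors lower the luminescence because luciferase stays unfolded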
TWEAK Fn14 block: blocks TWEAK-Fn14 interaction in a reporter cell assay | TWEAK-stimulated Fn14 reporter cells, luciferase luminescence, 8 h | inhibition, % at 10 µM | 360,000 tested, 2% active; in the data active = inhibition above about 50%
HSF-1 act: increases HSF-1 driven luciferase reporter signal | NIH3T3-HGL HSF-1 luciferase reporter, MG132, 8 h; 100% = twice DMSO control signal | activation, % at 9 µM | 300,000 tested, 1.7% active | AID 504408;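 active = mean replicate activation of at least 50% with a set share of replicates each reaching 50%; inconclusive = only one of those two conditions met; inactive = mean below 50% and too few replicates reaching it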;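 note: 0% = median of the neutral control wells and 100% = twice that signal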
TROY signal inh: inhibitors of TROY-dependent NF-kB signaling; Q293 LMP1-TROYcd NF-kB luciferase reporter, 4 h; inhibition, % at 10 µM; 360,000 tested, 0.98% active;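 active = compounds whose plate-normalised and pattern-corrected inhibition of the luciferase reporter signal at the single screening dose is 50% or more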
* hit, by the source's call; ? = inconclusive; . = not tested or not shown; ! = not active in a repeat.

SMILES	HSF1 inhib	LMP1 NFkB inh	HSP90 inh	TWEAK Fn14 block	HSF-1 act	TROY signal inh
O=C(NC(=S)Nc1ccc(N2CCOCC2)c(Cl)c1)c1cncc(Br)c1	1	8	-1	7	12	11
O=C(Nc1cccc(S(=O)(=O)C(F)(F)F)c1)[C@H]1C[C@H](O)[C@@H](CO)O1	.	.	.	20	.	-12
CCc1nc2ccc(C(=O)NCCc3ccccn3)cn2c1N(CC)CCOC	.	.	.	-6	.	-4
Oc1ccc(CCc2ccccn2)cc1	.	-6	.	-15	.	-37
C(=N\Nc1nc(-c2ccccn2)nc2ccccc12)/c1ccccc1	111	.	-1	.	160*	.
O=[N+]([O-])c1cccc(N/N=C/c2cccc(O)c2O)c1	21	-21	0	-24	65*	-40
CC1(c2nc3ccccc3[nH]2)CCC(=O)N1Cc1cccs1 (stereo not given)	.	.	.	7	.	7
CC1(C)CC(=O)C(CCC(=O)c2ccccc2)C(C)(C)N1 (stereo not given)	-86*	-2	1	11	-89	3
CCCCNc1nc(NCc2ccccc2)nc2ccccc12	.	.	.	34	.	55*
O=C1CCCC/C1=N\Nc1ccc(C2CCCCC2)cc1	-56*	.	2	.	-59	.
CC1(C(=O)NS(=O)(=O)c2ccc(Br)cc2)CCN1C(=O)CCc1cccs1 (stereo not given)	.	.	.	14	.	11
COCCNC(=O)C1(C)CCCN(C(=O)c2ccc(N(C)C)cc2)C1 (stereo not given)	.	.	.	9	.	-12
Cn1c(=O)c2c(nc(Oc3ccc4ccccc4c3)n2C)n(C)c1=O	-18	22	2	51*	-20	26
CN1CCN(c2ncnc3c2ncn3[C@H]2CN(Cc3cccnc3)C[C@@H](CO)O2)CC1	.	.	.	7	.	-4
CC12CCC(CC1O)C2C(=O)O (stereo not given)	.	-4	.	-4	.	-1
CCc1ccc(-c2nc(CSCC(=O)NCCCN3CCCC3=O)c(C)o2)cc1	-11	3	5	84*	-12	21
O=C(Cc1ccc(-n2c(=O)c3sccc3n(CC(=O)Nc3ccccc3F)c2=O)cc1)NCc1ccco1	1	69*	7	14	-6	-8
Cc1ccc(Nc2cc(=O)n(C)c(=O)[nH]2)cc1C	.	-6	.	9	.	8
Cc1ccc(C)c(NC(=O)COC(=O)c2cccc(S(=O)(=O)N3CCCC3)c2)c1	.	-8	.	9	.	3
COc1ccc2[nH]c3c4c(ccc3c2c1)C(=O)C=CC4=O	.	-26	6	72*	.	43
CC(C)=CC(=O)N1CC[C@@H](N2CCN(c3ccccc3F)CC2)[C@H](O)C1	3	-25	-2	1	9	-1
Cc1ccc(NC(=O)CN(C)CC(=O)Nc2cccc(F)c2)cc1S(=O)(=O)N1CCCCCC1	-8	2	-2	50*	4	50*
CC(=O)c1cccc(-c2ccc3c(c2)C(C)(Cc2ccccc2F)C(=O)N3)c1 (stereo not given)	.	.	.	58*	.	20
COc1ccc(C2N(C(=O)CN3CCCC3)CCCN2S(=O)(=O)c2ccccc2)cc1 (stereo not given)	52	-6	4	13	105*	-3
CC(CNC(=S)Nc1cc(F)cc(F)c1)CSc1ccc(Cl)cc1 (stereo not given)	-1	5	5	23	4	61*
SMILES	HSF1 inhib	LMP1 NFkB inh	HSP90 inh	TWEAK Fn14 block	HSF-1 act	TROY signal inh
O=S1(=O)CCN(C2CCCCCC2)CC1	.	-8	.	-19	.	-16
Cc1ccnc(NC(=O)/C=C/c2cccs2)c1	17	18	2	53*	42	-9
COc1ccc(NC(=O)Cn2c([N+](=O)[O-])cnc2C)c(OC)c1	.	4	.	4	.	14
O=C1NC[C@H](CCCCN2C[C@H](Cc3ccc(O)cc3)N(CCc3ccc(O)cc3)C(=O)C2=O)N(Cc2ccccc2)C1=O	.	.	.	4	.	7
COCCNC(=O)C1(C)CCCN(C(=O)c2cccc(OC(F)(F)F)c2)C1 (stereo not given)	.	.	.	-13	.	-7
COc1cc(OC)cc(C(=O)Nc2cccnc2)c1	6	5	7	3	24	1
COc1ccc(NC(=O)c2cc3c(s2)CCC(C)C3)cc1S(=O)(=O)N1CCOCC1 (stereo not given)	0	20	-6	79*	-16	51*
Cc1cc(O)c(C(C)C)cc1NC(=S)Nc1cc(C(C)C)c(O)cc1C	.	-17	.	27	.	4
CC(C)N(C)c1ncnc2c1ncn2[C@H]1CN(Cc2ccc(-c3ccccc3)cc2)C[C@@H](CO)O1	.	.	.	26	.	26
CCOC(=O)Nc1ccc2nc(-c3cscn3)[nH]c2c1	.	-4	.	24	.	-42
COC(=O)C(=Cc1ccccc1[N+](=O)[O-])C(=O)OC	51	-36	3	69*	41	11
COCCOc1ccc(C(F)(F)F)cc1NC(=O)c1ccccc1	1	-1	-1	7	-11	6
CCc1ccc(/C=C/C(=O)c2ccc(N3CCOCC3)cc2)cc1	24	3	-1	42	55*	-9
CSc1cc(-c2ccco2)oc1C(=O)c1ccco1	21	2	.	4	51*	7
O=C(Nc1cccc(S(=O)(=O)N2CCCCC2)c1)c1ccccc1NS(=O)(=O)c1ccc(F)cc1	0	2	-4	58*	-3	54*
CCOc1ccccc1Nc1nnc(SCc2nnc(-c3cc(OC)c(OC)c(OC)c3)o2)s1	-74*	8	-2	32	-81	-5
COc1cc(/C=C2/SC(=O)NC2=O)ccc1Oc1ccc([N+](=O)[O-])cc1[N+](=O)[O-]	.	3	-2	56*	.	54*
O=c1c(-c2nc3ccccc3s2)cccn1Cc1ccccc1	50	-43	-4	16	93*	-66
COc1cc(-c2nnc(CSc3nnc(Nc4ccc(C(C)C)cc4)s3)o2)cc(OC)c1OC	28	-1	2	34	56*	-18
CC(=O)Nc1cccc(NC(=O)Nc2cccc3ccccc23)c1	-1	-11	1	-1	15	24
O=C(Nc1cccc(F)c1)c1ccc(-c2cccnc2)c2ccoc12	.	.	.	77*	.	40
COC(=O)c1ccc(NC(=O)CN2C(=O)c3ccccc3S2(=O)=O)cc1	-9	-9	7	28	-17	17
COc1cccc(NC(=O)CCCCCN2C(=O)[C@@H]3Cc4ccccc4CN3C2=O)c1	5	-2	3	-5	-16	-15
Nc1c(C(=O)c2ccc(Cl)cc2)sc2nc3c(cc12)CCC3	27	-25	6	-68	51*	-54
Oc1ccc(Cl)cc1Cc1cc(Cl)ccc1O	45	7	3	54*	47	54*

High-throughput results as filed in PubChem BioAssay.
